Measured values from PubChem BioAssay AID1159580 (chemical genetic matrix, 2015).
In all, about 5,500 compounds went through this assay and about 2,000 (36%) were called active. Roughly 18% stayed inconclusive and do not appear here. No stated cut-off is given here; in the data, active means normalized growth mostly below about 0.91 (no sharp cut-off); inconclusive means no clear call, values can overlap the other calls; inactive means mostly above about 0.92. This is one part of the list.

Experiment: chemical genetic growth profiling, strain panel (AID 1159580);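 further: tested at 20 µM; growth read once vehicle control cultures reached saturation at 30 °C; 1 = growth at the plate median or of vehicle wells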
Details: growth OD
[1] = S. cerevisiae deletion strains, locus YDL101C, strain DUN1, stronger effect = lower value
[2] = S. cerevisiae deletion strains, locus YHR030C, strain SLT2, stronger effect = lower value
[3] = S. cerevisiae deletion strains, locus YAL013W, strain DEP1, stronger effect = lower value
[4] = S. cerevisiae deletion strains, locus YDR150W, strain NUM1, stronger effect = lower value
[5] = S. cerevisiae deletion strains, locus YGR229C, strain SMI1, stronger effect = lower value
[6] = S. cerevisiae deletion strains, locus YJR075W, strain HOC1, stronger effect = lower value
[7] = S. cerevisiae deletion strains, locus YMR307W, strain GAS1, stronger effect = lower value
[8] = S. cerevisiae deletion strains, locus YNL322C, strain KRE1, stronger effect = lower value
[9] = S. cerevisiae deletion strains, locus YPL055C, strain LGE1, stronger effect = lower value
[10] = S. cerevisiae deletion strains, locus YBR229C, strain ROT2, stronger effect = lower value
[11] = S. cerevisiae deletion strains, locus YCL061C, strain MRC1, stronger effect = lower value
[12] = S. cerevisiae deletion strains, locus YDL134C, strain PPH21, stronger effect = lower value
[13] = S. cerevisiae deletion strains, locus YEL061C, strain CIN8, stronger effect = lower value
[14] = S. cerevisiae deletion strains, locus YGR078C, strain PAC10, stronger effect = lower value
[15] = S. cerevisiae deletion strains, locus YHR087W, strain rtc3, stronger effect = lower value
[16] = S. cerevisiae deletion strains, locus YJL187C, strain SWE1, stronger effect = lower value
[17] = S. cerevisiae deletion strains, locus YJR043C, strain POL32, stronger effect = lower value
[18] = S. cerevisiae deletion strains, locus YLR039C, strain RIC1, stronger effect = lower value
[19] = S. cerevisiae deletion strains, locus YLR058C, strain SHM2 (second series), stronger effect = lower value
[20] = S. cerevisiae deletion strains, locus YLR085C, strain ARP6, stronger effect = lower value
[21] = S. cerevisiae deletion strains, locus YLR262C, strain YPT6, stronger effect = lower value
[22] = S. cerevisiae deletion strains, locus YML094W, strain GIM5, stronger effect = lower value
[23] = S. cerevisiae deletion strains, locus YMR219W, strain ESC1, stronger effect = lower value
[24] = S. cerevisiae deletion strains, locus YNL153C, strain GIM3, stronger effect = lower value
[25] = S. cerevisiae deletion strains, locus YNL298W, strain CLA4 (second series), stronger effect = lower value
[26] = S. cerevisiae deletion strains, locus YNR030W, strain Alg12, stronger effect = lower value
[27] = S. cerevisiae deletion strains, locus YPL241C, strain CIN2, stronger effect = lower value
[28] = S. cerevisiae deletion strains, locus YPR135W, strain CTF4, stronger effect = lower value

Measured: normalized growth

COCCOc1ccccc1NC(=S)SCCSC(=S)Nc1ccccc1OCCOC
inactive: S. cerevisiae deletion strains, locus YAR019C, strain CDC15, stronger effect = lower value 0.988 | S. cerevisiae deletion strains, locus YBL105C, strain PKC1, stronger effect = lower value 0.978 | S. cerevisiae deletion strains, locus YBR135W, strain CKS1, stronger effect = lower value 0.978 | S. cerevisiae deletion strains, locus YBR136W, strain MEC1, stronger effect = lower value 0.977 | S. cerevisiae deletion strains, locus YBR160W, strain CDC28, stronger effect = lower value 0.979 | S. cerevisiae deletion strains, locus YDL017W, strain CDC7, stronger effect = lower value 0.98 | S. cerevisiae deletion strains, locus YDL028C, strain MPS1, stronger effect = lower value 0.98 | [1] 0.973 | S. cerevisiae deletion strains, locus YDL108W, strain KIN28, stronger effect = lower value 0.97 | S. cerevisiae deletion strains, locus YDL132W, strain cdc53, stronger effect = lower value 0.976 | S. cerevisiae deletion strains, locus YDL214C, strain PRR2, stronger effect = lower value 0.911 | S. cerevisiae deletion strains, locus YDR052C, strain DBF4, stronger effect = lower value 0.981 | S. cerevisiae deletion strains, locus YDR054C, strain cdc34, stronger effect = lower value 0.976 | S. cerevisiae deletion strains, locus YDR226W, strain ADK1, stronger effect = lower value 0.969 | S. cerevisiae deletion strains, locus YDR477W, strain SNF1, stronger effect = lower value 0.955 | S. cerevisiae deletion strains, locus YER123W, strain YCK3, stronger effect = lower value 0.883 | S. cerevisiae deletion strains, locus YER133W, strain GLC7, stronger effect = lower value 0.938 | S. cerevisiae deletion strains, locus YFL009W, strain cdc4, stronger effect = lower value 0.976 | S. cerevisiae deletion strains, locus YFL029C, strain CAK1, stronger effect = lower value 0.981 | S. cerevisiae deletion strains, locus YFR003C, strain YPI1, stronger effect = lower value 0.977 | S. cerevisiae deletion strains, locus YFR019W, strain FAB1, stronger effect = lower value 0.945 | S. cerevisiae deletion strains, locus YFR028C, strain CDC14, stronger effect = lower value 0.988 | S. cerevisiae deletion strains, locus YGR040W, strain KSS1, stronger effect = lower value 0.938 | S. cerevisiae deletion strains, locus YGR052W, strain FMP48, stronger effect = lower value 1 | S. cerevisiae deletion strains, locus YGR092W, strain DBF2, stronger effect = lower value 0.933 | [2] 1.15 | S. cerevisiae deletion strains, locus YHR079C, strain IRE1, stronger effect = lower value 1.03 | S. cerevisiae deletion strains, locus YHR082C, strain KSP1, stronger effect = lower value 1.01 | S. cerevisiae deletion strains, locus YHR205W, strain SCH9, stronger effect = lower value 0.936 | S. cerevisiae deletion strains, locus YIL147C, strain SLN1, stronger effect = lower value 0.97 | S. cerevisiae deletion strains, locus YJL095W, strain BCK1, stronger effect = lower value 1.03 | S. cerevisiae deletion strains, locus YJL128C, strain PBS2, stronger effect = lower value 0.941 | S. cerevisiae deletion strains, locus YJL157C, strain FAR1, stronger effect = lower value 0.924 | S. cerevisiae deletion strains, locus YJR016C, strain ILV3, stronger effect = lower value 0.987 | S. cerevisiae deletion strains, locus YJR066W, strain TOR1 (second series), stronger effect = lower value 0.899 | S. cerevisiae deletion strains, locus YJR066W, strain TOR1, stronger effect = lower value 1.03 | S. cerevisiae deletion strains, locus YKL048C, strain ELM1, stronger effect = lower value 0.944 | S. cerevisiae deletion strains, locus YKL067W, strain YNK1, stronger effect = lower value 0.937 | S. cerevisiae deletion strains, locus YKL101W, strain HSL1, stronger effect = lower value 0.931 | S. cerevisiae deletion strains, locus YKL193C, strain SDS22, stronger effect = lower value 0.985 | S. cerevisiae deletion strains, locus YKL203C, strain TOR2, stronger effect = lower value 1.02 | S. cerevisiae deletion strains, locus YLR113W, strain HOG1, stronger effect = lower value 0.931 | S. cerevisiae deletion strains, locus YLR133W, strain CKI1, stronger effect = lower value 0.947 | S. cerevisiae deletion strains, locus YLR403W, strain SFP1, stronger effect = lower value 0.944 | S. cerevisiae deletion strains, locus YML070W, strain DAK1, stronger effect = lower value 0.902 | S. cerevisiae deletion strains, locus YMR001C, strain CDC5, stronger effect = lower value 0.981 | S. cerevisiae deletion strains, locus YMR205C, strain PFK2 (second series), stronger effect = lower value 0.939 | S. cerevisiae deletion strains, locus YMR277W, strain FCP1, stronger effect = lower value 0.984 | S. cerevisiae deletion strains, locus YNL006W, strain LST8, stronger effect = lower value 0.983 | S. cerevisiae deletion strains, locus YNL020C, strain ARK1, stronger effect = lower value 0.931 | S. cerevisiae deletion strains, locus YNL161W, strain CBK1, stronger effect = lower value 0.984 | S. cerevisiae deletion strains, locus YNL183C, strain NPR1, stronger effect = lower value 1.01 | S. cerevisiae deletion strains, locus YNL207W, strain RIO2, stronger effect = lower value 0.993 | S. cerevisiae deletion strains, locus YNL222W, strain SSU72, stronger effect = lower value 0.972 | S. cerevisiae deletion strains, locus YNL307C, strain MCK1 (second series), stronger effect = lower value 0.946 | S. cerevisiae deletion strains, locus YOL078W, strain AVO1, stronger effect = lower value 0.98 | S. cerevisiae deletion strains, locus YOL136C, strain PFK27, stronger effect = lower value 0.918 | S. cerevisiae deletion strains, locus YOR061W, strain CKA2, stronger effect = lower value 0.92 | S. cerevisiae deletion strains, locus YOR119C, strain RIO1, stronger effect = lower value 0.991 | S. cerevisiae deletion strains, locus YOR231W, strain MKK1, stronger effect = lower value 1 | S. cerevisiae deletion strains, locus YOR329C, strain SCD5, stronger effect = lower value 0.981 | S. cerevisiae deletion strains, locus YPL031C, strain PHO85, stronger effect = lower value 0.949 | S. cerevisiae deletion strains, locus YPL153C, strain RAD53, stronger effect = lower value 0.928 | S. cerevisiae deletion strains, locus YPL204W, strain HRR25, stronger effect = lower value 0.945 | S. cerevisiae deletion strains, locus YPL209C, strain IPL1, stronger effect = lower value 0.978 | S. cerevisiae deletion strains, locus YPL256C, strain CLN2, stronger effect = lower value 0.991 | S. cerevisiae deletion strains, locus YPR025C, strain CCL1, stronger effect = lower value 0.982 | S. cerevisiae deletion strains, locus YPR106W, strain ISR1, stronger effect = lower value 0.98 | S. cerevisiae deletion strains, locus YPR111W, strain DBF20, stronger effect = lower value 0.977 | S. cerevisiae deletion strains, strain NNK1, stronger effect = lower value 0.981 | S. cerevisiae deletion strains, strain TSCII, stronger effect = lower value 0.99

CCOC(=O)Nc1ccc(NCc2ccc(F)cc2)nc1N
inactive: [3] 1.02 | S. cerevisiae deletion strains, locus YAL040C, strain CLN3, stronger effect = lower value 1.01 | S. cerevisiae deletion strains, locus YCL061C, strain MRC1 (second series), stronger effect = lower value 1 | [4] 0.991 | S. cerevisiae deletion strains, locus YDR363W, strain ESC2, stronger effect = lower value 1.02 | S. cerevisiae deletion strains, locus YER002W, strain NOP16, stronger effect = lower value 1 | [5] 1.07 | [6] 1.01 | [7] 0.994 | S. cerevisiae deletion strains, locus YNL128W, strain TEP1, stronger effect = lower value 0.993 | S. cerevisiae deletion strains, locus YNL175C, strain NOP13, stronger effect = lower value 1.01 | S. cerevisiae deletion strains, locus YNL197C, strain WHI3, stronger effect = lower value 1.01 | S. cerevisiae deletion strains, locus YNL224C, strain SQS1, stronger effect = lower value 1.04 | [8] 1.01 | S. cerevisiae deletion strains, locus YOR083W, strain WHI5 (second series), stronger effect = lower value 1.03 | [9] 1.02

CCOC(=O)c1c(C)csc1N
inactive: [3] 0.99 | [10] 0.999 | [11] 0.996 | [1] 0.998 | [12] 1.01 | [4] 1.01 | [13] 0.987 | [14] 0.983 | [2] 0.98 | [15] 1.01 | [16] 1 | [17] 1.01 | [6] 0.997 | [18] 1 | [19] 1.01 | [20] 0.983 | [21] 1.02 | [22] 0.984 | [23] 1.01 | S. cerevisiae deletion strains, locus YMR263W, strain SAP30, stronger effect = lower value 1.02 | [7] 0.9 | [24] 1 | [25] 0.967 | [8] 0.993 | [26] 0.984 | [9] 1.03 | [27] 0.972 | [28] 1.02

CCOC(=O)c1c(-c2ccc(F)cc2)csc1N
active: [3] 0.879 | [10] 0.905 | [11] 0.889 | [12] 0.887 | [13] 0.746 | [5] 0.928 | [2] 0.175 | [15] 0.858 | [16] 0.903 | [6] 0.86 | [18] 0.437 | [19] 0.897 | [20] 0.508 | [21] 0.438 | [22] 0.798 | [23] 0.93 | [25] 0.782 | [26] 0.842 | S. cerevisiae deletion strains, locus YOL006C, strain TOP1, stronger effect = lower value 0.479 | [9] 0.754 | [27] 0.807 | [28] 0.435 | S. cerevisiae strains, strain wild type, stronger effect = lower value 0.82
inactive: [1] 0.986 | [4] 0.986 | [14] 0.93 | [17] 0.957 | [24] 0.941 | [8] 0.95
